Compound activity: PubChem, several laboratories
HDAC3 inhib: HDAC3 deacetylase inhibitors, primary screen, biochemical, fluorescence, cell-free homogeneous | recombinant HDAC3, fluorogenic peptide/trypsin coupled | 320,000 compounds, 0.15% hits | AID 2718, 2010 | Histone deacetylase 3 (Homo sapiens), O15379 | inhibition, % at 8.3 µM; in the data active = inhibition above about 26%, passing the limit was not always enough
GC-B act: human GC-B receptor activators, primary screen, HEK293 GC-B cells, cGMP TR-FRET, EC30 CNP. Atrial natriuretic peptide receptor 2 (Homo sapiens), P20594. 0% at EC30 CNP, 100% saturating CNP. activation, % at 10 µM. 370,000 compounds, 0.11% hits;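 active = activation at 10 µM reaching about 35% in either raw or pattern-adjusted values, limit read from the data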
NPR1 activator: GC-A stimulated cGMP production enhancers – HEK293 GC-A cells, cGMP TR-FRET, EC30 ANP, primary screen; Atrial natriuretic peptide receptor 1 (Homo sapiens), P16066; 0% at EC30 ANP, 100% saturating ANP; activation, % at 10 µM; 370,000 compounds, 0.14% hits; AID 1671463, 2021; in the data active = activation above about 40%
ALR inh: inhibitors of human ALR sulfhydryl oxidase, primary screen, biochemical, H2O2 detection, HRP-luminol luminescence, single point | FAD-linked sulfhydryl oxidase ALR (Homo sapiens), P55789 | purified ALR, DTT oxidation | inhibition, % (test concentration not listed) | 290,000 compounds, 3.8% hits;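 active = mean replicate inhibition above about 79%, with every replicate also reaching it, limit read from the data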
Target sequence (P55789 whole entry, looked up): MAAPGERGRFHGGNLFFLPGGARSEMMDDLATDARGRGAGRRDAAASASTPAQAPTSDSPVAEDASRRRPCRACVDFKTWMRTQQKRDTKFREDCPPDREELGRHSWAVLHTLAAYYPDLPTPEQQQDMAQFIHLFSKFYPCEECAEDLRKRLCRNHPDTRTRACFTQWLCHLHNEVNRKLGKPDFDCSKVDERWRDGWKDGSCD
Active calls of the source: *; . = not tested or not shown. Many of the other results were omitted from the sample, so hits are more common in it than they were.

SMILES	HDAC3 inhib	GC-B act	NPR1 activator	ALR inh
O=C(NCCCN1CCOCC1)c1onc(CSc2ccc(F)c(F)c2)c1C(=O)NCCCN1CCOCC1	-5	3	-4	1
NNc1nc(-c2ccccc2Cl)nc2sc3c(c12)CCCC3	-1	0	3	1
C=CCN(C)CC#Cc1ccc(OC)cc1	.	2	2	.
COc1cc(OC)cc(C(=O)Nc2nnc(SCC(=O)NCc3ccco3)s2)c1	6	-6	1	13
Cc1ccc(N2CCN(C(=O)CNS(=O)(=O)c3ccc(Br)s3)CC2C)cc1 (centres undefined)	3	0	-6	98*
CCOc1ccc(S(=O)(=O)NCCC(=O)N2CCN(c3ccccc3O)CC2)cc1	8	1	1	98*
CCCOc1cccc(C(=O)N/N=C/c2coc3ccccc3c2=O)c1	10	-3	-6	97*
COc1ccc(-n2c(SCC(=O)Nc3ccccc3OC)nc(O)c(Cc3ccccc3)c2=O)cc1	0	-12	3	4
COc1ccc2nc(C)cc(SCC(=O)N/N=C/c3cccc4ccccc34)c2c1	4	3	2	0
CCN(CCCNC(=O)CNC(=O)Cn1cnc2ccccc2c1=O)c1ccccc1	8	-2	-2	98*
CC(C)(C)c1cc(CN2CCCC(O)C2)c(O)c(C(C)(C)C)c1 (centres undefined)	36*	2	0	35
COc1ccc2ccccc2c1CN1CCN(c2ncc(Cc3ccccc3)cn2)CC1	.	7	1	.
C/C(=N\NC(=O)C(c1ccccc1)c1ccccc1)c1ccccn1	1	8	6	.
NC(c1csc(Nc2nccc(C(F)(F)F)n2)n1)C1CCCCC1 (centres undefined)	.	50*	-1	.
CN(C)c1ccc(NC(=O)CN2CCN(S(=O)(=O)c3cc(Cl)ccc3Cl)CC2)cc1	3	0	-1	99*
CCC(C)[C@H](N)c1cn([C@@H](Cc2cc3ccccc3[nH]2)C(=O)N2CCNCC2)nn1 (some centres undefined)	-2	3	2	-14
O=c1[nH]n(-c2ccc(Cl)cc2)c2ncccc12	-9	-2	0	99*
COC(=O)[C@@]12C[C@@H](CC(=O)NCc3cccc(C(F)(F)F)c3)C(=O)N(CCc3ccc(OC)c(OC)c3)C1=CCC(C)(C)C2	.	-13	-2	.
c1ccc2c(c1)nc(N1CCOCC1)c1nncn12	1	0	-1	-3
CCOc1cc(/C=C2\C(=N)N3N=C(S(=O)(=O)CC)SC3=NC2=O)ccc1OC(=O)c1ccco1	9	3	-4	37
CC(=O)Nc1ccc(S(=O)(=O)NNC(=O)c2ccc3c(c2)OCO3)cc1	7	7	6	15
CCOc1ccc(/C=C/C(=O)c2ccccc2)cc1OC	5	2	2	7
CC(C)[C@H](NC(=O)c1c(F)cccc1F)C(=O)OCC(=O)NNC(=O)c1ccccc1	.	0	-12	.
CN(C)c1cccc(C(=O)NC2CCCCCC2)c1	-4	-1	0	94*
O=C(N/N=C/c1sc2ccccc2c1O)c1cccc2ccccc12	10	-2	-5	36
SMILES	HDAC3 inhib	GC-B act	NPR1 activator	ALR inh
O=C(/C=C/c1ccc(O)cc1)c1ccccc1	12	1	7	99*
Cc1cc(NC(=O)c2sc(Nc3ccc(F)cc3)nc2N)no1	3	-3	-4	97*
CC(=O)Nc1ccc(C(=O)OCC(=O)c2cccc([N+](=O)[O-])c2)cc1	4	0	-1	-6
O=C1c2cc(O)c(O)cc2S(=O)(=O)C1c1ccccc1 (centres undefined)	2	4	1	99*
CC(C)(C)OC(=O)[C@H](Cc1ccccc1)NC(=O)c1nc[nH]c1C(=O)NCCCCCN	2	3	3	1
C=C1CCN(C(C)C(=O)O)S(=O)(=O)c2ccccc21 (centres undefined)	8	8	-1	6
Cc1cc(Sc2ccc([N+](=O)[O-])cn2)ccc1Br	-3	1	1	-5
Cc1ccc(SCc2cc(=O)c3c(=O)n(-c4ccccc4)[nH]c3[nH]2)cc1	7	3	-2	94*
N#CCSCC(=O)Nc1ccc(Br)cc1	3	-1	3	3
Cc1cc(O)c(C(=O)/C=C/c2ccc(Cl)cc2)c(=O)o1	-3	-9	-1	12
COC(=O)C[C@H]1CC[C@H](NC(=O)c2cccc(F)c2)[C@@H](CO)O1	.	1	3	.
CCCCOc1ccc(C(=O)NCC(=O)N2CC(C)CC(C)C2)cc1 (centres undefined)	0	7	3	-10
COC(=O)/C=C/C(=O)Nc1cccnc1	0	-9	3	95*
Cc1cc(N2CCN(c3ccccc3)CC2)nc(N)n1	-2	-1	0	98*
CC1CC(C)CN(C(=O)CCNS(=O)(=O)c2cccs2)C1 (centres undefined)	-1	6	4	-4
CCNC(=O)N(C)C[C@H]1N[C@@](CC)(C(=O)OC)[C@H]2C(=O)N(C)C(=O)[C@@H]12	-2	-5	0	1
COc1ccc(C2Nc3ccccc3NC3=C2C(=O)CC(C)(C)C3)cc1 (centres undefined)	-3	-3	-5	57
C=CCc1cc(/C=C2/NC(=O)N(CC(=O)OC)C2=O)cc(OC)c1O	7	2	10	98*
CCC(=O)N1CCN=C1SCc1ccc(Cl)cc1	0	1	2	98*
Cc1ccc(NC(=O)CCNS(=O)(=O)c2cccc3nsnc23)cc1F	4	0	-5	-5
Nc1nc(SCc2ccc(F)cc2)ns1	-48	0	2	98*
Cc1nn(C(=O)c2ccccc2)c2c1C(=O)CC(C)(C)C2	91*	-1	3	52
O=C(CN(C(=O)CCC(=O)Nc1nccs1)c1ccccc1F)NCc1ccccc1	2	0	-3	3
Cc1ccccc1NC(=O)CCN1CCc2ccccc2C1	3	0	-3	-20
COc1cc(C(=O)OCCCN2CCOCC2)ccc1O	3	-3	1	99*
SMILES	HDAC3 inhib	GC-B act	NPR1 activator	ALR inh
O=C1CC2c3ccccc3C1C1C(=O)N(Cc3ccccc3)C(=O)C21 (centres undefined)	-1	3	-10	17
CCOC(=O)c1csc(NC(=O)CSc2nnnn2CC)n1	-3	2	0	99*
COC(=O)c1ccc2nc(-c3ccc(C)cc3)c(Cc3cccc(F)c3)n2c1	.	46*	32	.
O=C(NC1=N[C@@]2(C=C3CCCCC3n3c(=O)n(-c4ccccc4)c(=O)n32)[C@H](Cc2ccccc2)N1Cc1ccccc1)c1ccccc1 (some centres undefined)	.	3	-2	.
COc1ccc(NC2CCCN(C(=O)CCOc3ccccc3)C2)cc1 (centres undefined)	-3	4	3	99*
CC(=O)c1cccc(NC(=O)CSCc2ccccc2)c1	8	-1	6	97*
CCN(CC)c1ccc(CNc2nc3ccccc3n2CCN2CCOCC2)cc1	12	-2	-5	98*
Cc1onc(-c2ccccc2)c1-c1n[nH]c(=S)n1-c1ccc(C(=O)O)cc1	1	3	3	89*
CCOC(=O)C1(Cc2ccccc2)CCN(Cc2ccc3c(c2)OCCO3)CC1	10	4	-3	0
O=C(C1CCC1)N1CCN(c2ccc(Cl)cc2)CC1	6	-2	4	93*
